# Assay results: article PMC5540273 (PLoS ONE, 2017)
# Assays:
# Conditions in all cases: concentration: 1 μM, replicates: in singlicate; n = 1
# [1] = test system: T1, ERK4
# T1 construct: gene MAPK4
# [2] = test system: T2, ERK5
# T2 construct: gene MAPK7
# [3] = test system: T3, ERK8
# T3 construct: gene MAPK15
# [4] = test system: ERN1
# [5] = test system: T4, FAK
# T4 construct: gene PTK2
# [6] = test system: FER
# [7] = test system: FES
# [8] = test system: FGFR1
# [9] = test system: FGFR2
# [10] = test system: FGFR3
# 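Further: KINOMEscan kinase panel screen.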
Structure (SMILES),%Inh [1] [%],%Inh [2] [%],%Inh [3] [%],%Inh [4] [%],%Inh [5] [%],%Inh [6] [%],%Inh [7] [%],%Inh [8] [%],%Inh [9] [%],%Inh [10] [%]
O=C(Nc1ccccc1F)NC1CCN(c2ccnc(Nc3ccc(F)cc3)n2)C1 (centres unmarked) [GSK1379722],12,0,31,0,0,26,0,0,19,15
Cl.c1ccc(Cn2ccc3cc(Nc4ncnc5ccccc45)ccc32)cc1 [GW275568],46,7,0,0,0,17,15,0,0,28
COc1ccc(NC(=O)Nc2ccc(C)c(-c3ccc(C(=O)Nc4ccncc4)cc3)c2)cc1 [GSK1398475],0,0,0,0,0,5,2,0,0,11
Nc1n[nH]c2nnc(-c3ccccc3)cc12 [SB-517389],30,0,18,3,0,0,0,0,5,11
O=C(Nc1ccccc1)Nc1ccc(Oc2ccc3nccn3n2)cc1,0,1,14,100,0,0,0,0,8,15
Cc1ccc(NC(=O)c2cccc(C#N)c2)cc1-c1ccc(C(=O)Nc2ccncc2)cc1 [GSK1398463],25,96.8,38,15,0,3,17,10,17,33
Nc1nc(-c2cccnc2)c(-c2ccnc3ccccc23)s1 [GW684083],12,0,0,0,0,24,0,4,20,21
Fc1ccc(-c2ncn(CCCNCc3ccccc3)c2-c2ccncc2)cc1,14,0,13,14,0,13,23,0,0,0
CSc1ccc(NC2=C(c3ccccc3Cl)C(=O)NC2=O)cc1 [SB-342411],9,0,0,9,0,5,0,11,4,26
CCc1nc(-c2cccc(C)c2)c(-c2ccnc(NC(=O)c3ccccc3)c2)s1,2,9,0,23,0,0,32,11,0,0
O=c1cc(N2CCOCC2)nc2n(Cc3cccc(Cl)c3)ccn12 [GSK2296823],7,0,38,0,0,3,0,0,14,24
COc1cc2ncnc(Nc3ccc(OCc4ccccc4Br)c(Cl)c3)c2cc1OC.Cl [GI261590],32,0,0,0,0,18,25,0,38,12
CC(C)(C)OC(=O)NC1CCCN(c2cc(-c3ccc4c(N)n[nH]c4c3)nc(N)n2)C1 (centres unmarked) [GSK2286096],23,29,0,7,0,0,0,0,4,22
Cn1ccc2ncnc(Oc3ccc(NC(=O)Nc4cccnc4)c(Cl)c3)c21,0,5,0,37,0,0,16,0,0,0
CCn1c(-c2ccncc2)nc2cnccc21 [SB-735216],3,8,0,5,9,0,3,0,0,17
N#Cc1ccc(Oc2ccc(Nc3ncnc4cc[nH]c34)cc2Cl)cc1,17,20,12,8,8,0,17,9,1,8
COC(=O)c1c(-c2ccccc2)c2cc(Cl)ccc2c(=O)n1Cc1ccc(S(C)(=O)=O)cc1,3,13,6,13,4,0,3,0,8,6
